Assay outcomes deposited in PubChem by National Center for Advancing Translational Sciences (NCATS).
PI5P4Ka inh: qHTS for Inhibitors of phosphatidylinositol 5-phosphate 4-kinase (PI5P4K); AID 652105, 2013; max response, %; 1.2% of 330,000 active; PI5P4Kalpha enzyme, ADP-Glo luminescence, 60 min; stronger effect = lower value; Phosphatidylinositol 5-phosphate 4-kinase type-2 alpha (Homo sapiens), P48426; active = max response of -50% or lower; inconclusive = between -30% and -50%; inactive = -30% or higher; also: value at the top dose of about 77 µM; % is scaled to controls: 0 for no effect and ±100 for the full control effect
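Human PI5P4Kalpha with substrate in 0.038 M HEPES pH 7.4, 0.28 mM EGTA, 0.1% CHAPS, 5% DMSO; reaction started with 5 microM ATP (final), 60 min at room temperature. ADP formed read by ADP-Glo luminescence.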
L3MBTL1 inh: qHTS Assay for the Inhibitors of L3MBTL1; 0.66% of 230,000 active; Potency, µM (highest dose often 57.1 µM), inactives show at the highest dose activity, negative = inhibition, most hits filed as inhibitors; AID 485360, 2010; Lethal(3)malignant brain tumor-like protein 1 (Homo sapiens), Q9Y468; AlphaScreen L3MBTL1–H3K9me1 peptide binding; also: potency is read from the fitted curve at half-maximal effect; % is scaled to controls: 0 for no effect and ±100 for the full control effect; nearly all actives have a fitted effect of over 60% in size
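L3MBTL1 50 nM + b-AHA-H3(1-15)K9me1 75 nM, 30 min RT; compound added, 30 min RT; streptavidin donor/Ni-chelate acceptor beads 10 ug/mL each final, 30 min RT dark; AlphaScreen read.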
JMJD2A Tudor inh: qHTS Assay for Inhibitors of JMJD2A-Tudor Domain | Lysine-specific demethylase 4A (Homo sapiens), O75164 | AlphaScreen JMJD2A-Tudor / H3K4me3 peptide binding | Potency, µM (highest dose often 114 µM), without a hit: top-dose activity change, negative = inhibition, most hits filed as inhibitors | 4.4% of 390,000 active | AID 504339, 2011; also: potency is read from the fitted curve at half-maximal effect; % is scaled to controls: 0 for no effect and ±100 for the full control effect; nearly all actives have a fitted effect of over 50% in size
Target sequence (O75164 whole entry, looked up, the tested form may be a part): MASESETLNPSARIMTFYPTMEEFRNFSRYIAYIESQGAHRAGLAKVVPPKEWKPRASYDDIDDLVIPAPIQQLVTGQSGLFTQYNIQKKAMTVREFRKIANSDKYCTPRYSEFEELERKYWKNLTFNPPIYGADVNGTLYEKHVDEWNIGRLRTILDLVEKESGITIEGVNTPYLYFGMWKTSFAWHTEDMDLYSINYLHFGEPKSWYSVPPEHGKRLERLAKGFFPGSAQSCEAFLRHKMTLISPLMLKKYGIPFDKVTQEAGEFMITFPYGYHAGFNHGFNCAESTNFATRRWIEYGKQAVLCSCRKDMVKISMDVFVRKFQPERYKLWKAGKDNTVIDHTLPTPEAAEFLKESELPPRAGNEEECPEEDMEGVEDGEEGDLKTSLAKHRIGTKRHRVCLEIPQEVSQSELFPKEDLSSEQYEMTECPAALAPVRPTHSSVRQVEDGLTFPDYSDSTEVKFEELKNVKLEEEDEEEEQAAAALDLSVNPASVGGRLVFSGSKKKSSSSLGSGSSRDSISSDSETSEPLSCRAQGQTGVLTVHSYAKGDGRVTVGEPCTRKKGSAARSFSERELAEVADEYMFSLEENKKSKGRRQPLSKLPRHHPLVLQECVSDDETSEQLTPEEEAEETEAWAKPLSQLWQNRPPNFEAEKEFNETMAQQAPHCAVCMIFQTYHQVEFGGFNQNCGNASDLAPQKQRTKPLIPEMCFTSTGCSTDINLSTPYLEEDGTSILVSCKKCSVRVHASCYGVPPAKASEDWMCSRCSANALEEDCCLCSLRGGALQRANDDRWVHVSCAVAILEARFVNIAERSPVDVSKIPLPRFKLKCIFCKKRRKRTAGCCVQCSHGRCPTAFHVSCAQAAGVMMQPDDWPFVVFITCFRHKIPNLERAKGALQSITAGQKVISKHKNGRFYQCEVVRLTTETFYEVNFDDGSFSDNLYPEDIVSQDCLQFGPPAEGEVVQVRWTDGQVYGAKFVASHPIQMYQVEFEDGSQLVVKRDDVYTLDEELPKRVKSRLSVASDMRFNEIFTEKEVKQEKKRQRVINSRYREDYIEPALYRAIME
G9a block: qHTS Assay for Inhibitors of Histone Lysine Methyltransferase G9a | Histone-lysine N-methyltransferase EHMT2 (Homo sapiens), Q96KQ7 | G9a H3K9 monomethylation, AlphaScreen, 2 h | Potency, µM (series often up to 102 µM), for inactives: at the highest dose activity, negative = inhibition, most hits filed as inhibitors | 8.8% of 350,000 active; also: potency is read from the fitted curve at half-maximal effect; % is scaled to controls: 0 for no effect and ±100 for the full control effect; nearly all actives have a fitted effect of over 75% in size
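Quantitative HTS format: methyltransferase activity on a biotin-tagged H3K9 peptide is measured by AlphaScreen, using a rabbit anti-monomethyl-H3K9 antibody with streptavidin donor and anti-IgG acceptor beads. Final levels are 20 nM enzyme, 500 nM peptide, 20 uM SAM; 2 h RT.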
BAZ2B inh: qHTS Assay for Inhibitors of BAZ2B; AlphaScreen BAZ2B-H3K14Ac peptide displacement; Potency, µM (highest dose often 114 µM), inactives show at the highest dose activity change, negative = inhibition, usual class: inhibitors; 4.4% of 360,000 active; AID 504333, 2011; also: potency is read from the fitted curve at half-maximal effect; % is scaled to controls: 0 for no effect and ±100 for the full control effect; nearly all actives have a fitted effect of over 60% in size
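In this displacement format the biotinylated H3(5-23) peptide acetylated at Lys14 serves as ligand at 50 nM, with BAZ2B at 50 nM in PBS pH 7.4 containing 0.01% Tween-20. Donor and acceptor beads are 10 ug/mL final.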
HP1b chromo inh: HTS for Inhibitors of HP1-beta Chromodomain Interactions with Methylated Histone Tails; 0.56% of 390,000 active; Potency, µM (top dose mostly 114 µM), inactives show at the highest dose activity change, negative = inhibition, most hits filed as inhibitors; Chromobox protein homolog 1 (Homo sapiens), P83916; AlphaScreen HP1-beta / biotin-H3K9me3 peptide binding; also: potency is read from the fitted curve at half-maximal effect; nearly all actives have a fitted effect of over 70% in size
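HP1-beta protein (50 nM final) preincubated 30 min at room temperature with biotinylated H3(1-18)K9me3 peptide (50 nM) in PBS pH 7.4, 0.01% Tween-20, then compound added for 30 min. AlphaScreen streptavidin donor/nickel chelate acceptor beads (10 ug/mL final), 30 min dark, luminescence read.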
The depositor's hits bear a star; ? = inconclusive; · = no result shown; ! = not confirmed by another sample; [ ] = remark or other dose. The list is not random: actives were taken first. Their share in the collection is about 11%. Unless noted, calls follow the shape of the dose curve; as a rule, active = well fitted inhibition curve with a large enough effect; inconclusive = small, poorly fitted or top-dose-only effect; inactive = no such curve, though single readings can be large or run the other way.

SMILES	PI5P4Ka inh	L3MBTL1 inh	JMJD2A Tudor inh	G9a block	BAZ2B inh	HP1b chromo inh
CCC(=O)OC1(C)C(=O)C=C2C=C(c3ccc(C#N)cc3)OC=C2C1=O (stereo unspecified)	-68*	·	?	·	·	-20%
Cc1ccc(-c2nc(S(=O)(=O)c3ccc(F)cc3)c(SCC(=O)NCC3CCCO3)o2)cc1 (stereo unspecified)	4	-23%	-19%[57.1 µM]	14µM*	1%	-19%
COc1cc2c(cc1OC)CN(C1CC(=O)N(c3c(C)cccc3C)C1=O)CC2 (stereo unspecified)	-29	·	-32%	79µM*	-23%	7%
Cc1c(-c2nsc(NC(=O)c3cccs3)n2)nnn1-c1ccc(F)cc1	·	·	-8%	-14%[59 µM]	-10%	-8%
COC(=O)c1cc(S(=O)(=O)N2CCCCCC2)c[nH]1	-1	-2%	-10%	5%	-1%	29%
COc1ccc(/C=c2\sc3nc(-c4ccccc4)c(-c4ccccc4)n3c2=O)cc1OC	-18	-14%	-34%[11.4 µM]	35µM*	?	13%
CCn1cnc2sc(C(=O)N(Cc3ccc(N(C)C)cc3)Cc3ccco3)c(C)c2c1=O	-4	?	50µM*	16µM*	45µM*	35µM*
COC(=O)c1ccc2c(=O)n(-c3ccccc3)c(=S)[nH]c2c1	-10	·	-26%	-34%	-33%	32%
Cc1c(C(=O)OCC2CCCO2)[nH]c2c1C(=O)CC(c1ccc(N(C)C)cc1)C2 (stereo unspecified)	-3	-8%	50µM*	14µM*	45µM*	-5%
CCCCCCCC1=CC2=CC(=O)C(C)(OC(C)=O)C(=O)C2=CN1CCc1ccccc1 (stereo unspecified)	·	-14%	·	40µM*	?	·
NC(=NCCCCCCN=C(N)/N=C(\N)Nc1ccc(Cl)cc1)/N=C(\N)Nc1ccc(Cl)cc1	28	2%	-32%	14µM*!	-28%	23%
Cc1cc(C(=O)Nc2sc3c(c2C#N)CCC3)no1	·	0%	-34%	?	-31%	1%
Clc1cc(Br)ccc1OCCn1ccnc1	·	-9%	3.2µM*	8.9µM*	22µM*	?
CCN(CC)C(=O)c1ccccc1NC(=O)c1ccccc1	-1	·	-10%	12%	17%	35%
Cc1ccc(C2C(C(=O)c3cc4ccccc4o3)=C(O)C(=O)N2CCN(C)C)o1 (stereo unspecified)	2	·	-5%[11.4 µM]	·	·	32%
Cc1c(C(c2ccccc2)c2c(C)n(C)n(-c3ccccc3)c2=O)c(=O)n(-c2ccccc2)n1C	-4	-4%	-7%	17%	-8%	28%
CCN1/C(=C2\C(=O)N(C)C(=S)N2C)C=Cc2cc(OC)ccc21	2	-1%	?	7.9µM*	56µM*	?
Cc1sc(NC(=O)c2ccco2)nc1-c1ccc2c(c1)CC(C)N2C(=O)C1CC1 (stereo unspecified)	·	-1%	-26%	45µM*	-4%	?
O=C(/C=C/c1cccc(Cl)c1)N1CCC(Cc2ccccc2)CC1	21	18%	27%	37%[59 µM]	16%	88%
O=C1C=CC(=O)N1c1cccc(-c2ccccc2)c1	?	-16%	50µM*	1µM*	12%	32µM*
O=C(Nc1nncs1)c1cc(-c2ccncc2)nc2ccc(Cl)cc12	-14	·	-2%	50µM*	-5%	33%
COc1ccc(-n2c(COc3ccc4c(c3)OCO4)nnc2SCC(=O)O)cc1	-19	-11%	-21%	50µM*	-27%	21%
O=C(NCCN1CCNCC1)c1ccccn1	2	48%	1.1µM*	45µM*	?	17%
Fc1ccccc1N1CCN(C(c2ccccn2)c2nnnn2C2CCCCC2)CC1 (stereo unspecified)	·	-1%	-28%	14µM*	79µM*	16%
O=C(OCC(=O)N1CCC(Cc2ccccc2)CC1)c1cc(Cl)ccc1O	0	25%	8%	9%[0.501 µM]	8%	53%
SMILES	PI5P4Ka inh	L3MBTL1 inh	JMJD2A Tudor inh	G9a block	BAZ2B inh	HP1b chromo inh
CC(=O)c1ccc(-n2c(-c3cc(-c4ccco4)[nH]n3)n[nH]c2=S)cc1	-57*	·	?	?	?	-11%
Cc1cc(C)cc(-n2ccn(CC(=O)Nc3cc(C)ccc3C)c(=O)c2=O)c1	·	·	17%	-14%[59 µM]	-1%	42%
Cc1ccc(OCC(=O)Nc2ccccc2N2CCCC2)c(C)c1	11	-26%	-33%	-8%[12.7 µM]	71µM*	13%
COc1cccc(CN2CCN(c3ncccn3)CC2)c1OC	-3	10%	28µM*	?	50µM*	?
Cc1ccc2[nH]c3c(c2c1)CN(C(=O)CN1CC(C)OC(C)C1)CC3 (stereo unspecified)	0	-8%[11.4 µM]	-21%[11.4 µM]	?	-2%	31%
COC(=O)C(C)N1C(=O)S/C(=C/c2cc(C)n(-c3ccccn3)c2C)C1=O (stereo unspecified)	3	·	-28%	?	?	20%
O=C(COc1ccc(Cl)c2cccnc12)N1CCOCC1	-1	5%	-12%	13%[59 µM]	0%	43%
Cc1cccc(N2CCN(Cc3nnc(-c4cccc(Br)c4)o3)CC2)c1C	·	·	0%	10%[59 µM]	11%	28%
N#Cc1nc(COc2ccccc2)oc1N1CCCCCC1	-3	·	?	45µM*	35µM*	?
O=C(NC1CC(=O)N(c2cccc(F)c2)C1)C(c1ccccc1)c1ccccc1 (stereo unspecified)	·	·	1%	1%[59 µM]	3%	37%
Cc1cc(C)nc(NC(=O)c2ccc([N+](=O)[O-])c(C)c2)n1	-4	3%	-5%	?	-18%	5%
COc1ccc(C)cc1Nc1n[n+](-c2ccccc2)c(-c2cc(OC)c(OC)cc2Br)s1	-16	-7%	?	40µM*	50µM*	19%
C=C1CCN(C(Cc2ccccc2)C(=O)Nc2ccc(OC)cc2)S(=O)(=O)c2ccccc21 (stereo unspecified)	·	·	-32%	·	·	4%
CCOC(=O)CSc1ccc(S(=O)(=O)N(C)C2CCCCC2)cc1[N+](=O)[O-]	·	·	56µM*	?	?	-20%
CCc1noc(-c2ccc(N3CCCCC3C)c([N+](=O)[O-])c2)n1 (stereo unspecified)	·	·	-19%	?	-1%	61%
CCOC(=O)c1c(C)nn(-c2ccc(NC(=O)c3c(C)noc3C)cc2)c1C	0	·	-11%	45µM*	6%	15%
COc1cccc(Cn2c(=O)c(-c3cccs3)nc3cnc(N(C)C)nc32)c1	·	·	·	11%[0.501 µM]	·	·
COc1ccc(S(=O)(=O)N2CCN(Cc3nc4ccc(C)cc4o3)CC2)cc1	·	·	-11%	13%[59 µM]	-16%	15%
COCCCNC(=O)c1ccc(-c2nc(CS(=O)(=O)c3ccc(C)cc3)c(C)o2)cc1	·	·	2%	-7%[59 µM]	-11%	33%
COc1ccc2c(c1)CC(C(=O)NCCCN1CCN(c3cccc(Cl)c3)CC1)CO2 (stereo unspecified)	·	·	?	-10%[59 µM]	?	5%[57 µM]
CCCS(=O)(=O)N1CC(=O)N(c2ccc(C)cc2C)C(C)(C(=O)NC2CCCCCC2)C1 (stereo unspecified)	·	·	-14%	-1%[59 µM]	0%	17%
